The structures appear in SMILES notation. A number with no mark means an inactive call. How the calls were made is not given here.

For the assay, the target named is Pantothenate synthetase (Mycobacterium tuberculosis (strain ATCC 25618 / H37Rv)) (UniProt P9WIL5). Kind of assay: Coupled enzyme confirmation of inhibitors against recombinant Mtb PanC (AID 375).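 Further: 0% = full reaction with vehicle and 100% = no enzyme background.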 As to conditions: coupled enzyme assay; at 10 µM, hits give high values.
Sequence of Pantothenate synthetase (Mycobacterium tuberculosis (strain ATCC 25618 / H37Rv)) (P9WIL5 whole entry, looked up): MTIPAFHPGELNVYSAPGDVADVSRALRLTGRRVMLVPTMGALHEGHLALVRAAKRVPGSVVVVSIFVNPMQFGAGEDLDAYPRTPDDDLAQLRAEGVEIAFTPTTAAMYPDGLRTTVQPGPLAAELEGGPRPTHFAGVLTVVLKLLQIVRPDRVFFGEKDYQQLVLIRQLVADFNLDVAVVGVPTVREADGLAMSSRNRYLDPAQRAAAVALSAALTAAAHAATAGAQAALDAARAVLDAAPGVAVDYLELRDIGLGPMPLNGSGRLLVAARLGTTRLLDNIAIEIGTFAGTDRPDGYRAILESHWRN
As to `COc1ccc(-c2noc(-c3ccccc3C(=O)NCc3ccco3)n2)cc1`, the inhibition was 3%.
With `CCN(CC)CC(C)CNC(=O)CC(C(=O)N1CCc2ccccc21)n1ccnc1` (centres undefined) the figure was 2%.
With `O=C(NCc1ccccc1)C1CCCN1S(=O)(=O)c1cccc2cccnc12` (centres undefined) the figure was 0%; with `CCOc1ccc(S(=O)(=O)Nc2cccc(Cl)c2)cc1`, 1%; with `CC1CCc2nn(CC(=O)NCc3ccc(F)cc3)cc2C1` (centres undefined), 7%.
Then `O=C(Nc1ccccc1Cl)c1c(F)c(F)c(F)c(F)c1F`, with 6%.
With `COc1ccccc1OCCOCCn1cnc2ccccc2c1=O`, the inhibition is 0%.
With `c1ccc(N2CCN(Cc3ccnc4ccccc34)CC2)cc1` the figure was 2%; with `CCc1cccc(NC(=O)CN(C)S(=O)(=O)c2cccc3nsnc23)c1`, 12%; with `O=C1c2ccccc2C(Nc2cccnc2)N1Cc1ccccc1Cl` (centres undefined), 0%.
Take `OC1(c2cccc(C(F)(F)F)c2)CCN(c2ccc(-c3ccccc3)nn2)CC1`: the inhibition is 0%.
Then `CCN(CC)c1ccc2cc(-c3nc4ccccc4[nH]3)c(=O)oc2c1`, with 0%; and `CS(=O)(=O)Nc1ccc(C(=O)NCc2ccc3c(c2)OCO3)cc1`, with 4%; and `Cc1occc1C(=O)Nc1cccc2ccccc12`, with 0%.
With `COc1ccc(C(=O)N2CCN(S(=O)(=O)c3cc(Cl)ccc3OC)CC2)cc1` the figure was 5%.
Then `c1cn(C23CC4CC(CC(C4)C2)C3)cn1`, with 0%.
With `CCOC(=O)c1ccc(NCc2nc3ccccc3[nH]2)cc1`, the inhibition is 4%.
For the molecule `CCOC(=O)c1cc2sc(C)cc2n1CC(=O)Nc1cccc(C)c1C`, the inhibition is 0%.
As to `Cc1ccc2nc(-c3ccc(S(=O)(=O)N4CCOCC4)cc3)cn2c1`, the inhibition was 0%.
As to `CCCNC(=O)N1CCN(S(=O)(=O)c2ccc(C)c(C)c2)CC1`, the inhibition was 4%.
As to `CC1CCc2nn(CC(=O)NCc3ccc4c(c3)OCO4)cc2C1` (centres undefined), the inhibition was 1%.
Then `O=C(O)CCCCCCC1C(=O)NC(=O)N1CCC(O)C1CCCCC1` (centres undefined), with 0%; and `CS(=O)(=O)c1ncc(Cl)c(C(=O)Nc2ccc(N3CCOCC3)cc2)n1`, with 2%.
Take `O=C1C(CCS(=O)c2ccccc2)C(=O)N(c2ccccc2)N1c1ccccc1` (centres undefined): the inhibition is 0%.
As to `O=C(CN1CCC(n2nnc3ccccc32)CC1)Nc1ccc2c(c1)CCC2`, the inhibition is 0%.
With `Cc1cccc(-n2ncc3c(N)ncnc32)c1` the figure was 3%; with `Cc1cc(C)n(-c2nc3c(c(=O)[nH]c(=O)n3C)n2Cc2ccc(F)cc2)n1`, 0%; with `CCOC(=O)Cc1csc(NC(=O)c2cccc(OC)c2)n1`, 0%.
Then `Cc1cc(C)c2c(=O)[nH]c(=O)n(Cc3ccccc3)c2n1`, with 0%.
For `Cc1cc(C)cc(N2CCCn3c2nc2c3c(=O)n(CCN3CCOCC3)c(=O)n2C)c1`, the inhibition was 7%.
With `CC(=O)NCCn1c(SCC(=O)NCC2CCCO2)nc2ccccc2c1=O` (centres undefined) the figure was 0%.
For `COc1ccccc1CN1CC(C(=O)NCc2cccnc2)CC1=O` (centres undefined), the inhibition was 2%.
Turning to `CCCCOc1ccccc1NC(=O)c1ccco1`, the inhibition was 0%.
With `CC1(C)CC(=O)CC(C)(C)N1OC(=O)c1ccccn1` the figure was 0%; with `C/C(=N\O)C(=O)C(CN1CCCCC1)CN1CCCCC1`, 0%; with `O=C(O)C1CC=CCC1C(=O)Nc1ccc(S(=O)(=O)N2CCCc3ccccc32)cc1` (centres undefined), 0%.
Then `CC(NC(=O)C1CC1)C(c1cccs1)N1CCN(c2ccccc2)CC1` (centres undefined), with 0%.
With `N#Cc1cnc(SCCc2ccccc2)nc1N` the figure was 0%; with `COc1cccc(NC(=O)c2ccco2)c1`, 0%.

The values above are taken from PubChem BioAssay.
